Rows were chosen to be rich in hits. Some 19% of all compounds tested hit in one or more screens of this group.
IL1B secr inh – qHTS for Inhibitors of Inflammasome Signaling: IL-1-beta AlphaLISA Primary Screen; activity change, % at 57.5 µM; THP-1 LPS/ATP IL-1B secretion, AlphaLISA, 16 h; stronger effect = lower value; 360,000 tested, 4.7% active; in the data active means activity change below about -50%; inconclusive means mostly about -30% to -49%
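Secreted IL-1B measured by AlphaLISA bead assay after 16 h compound exposure of THP-1 cells; compounds (final up to 57.5 uM) added 1 h before LPS (250 ng/mL) and ATP (1.25 mM) stimulation; lower signal means less secretion.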
ELG1 DNA repair – qHTS screen for small molecules that inhibit ELG1-dependent DNA repair in human embryonic kidney (HEK293T) cells expressing luciferase-tagged ELG1; Potency, µM (top dose mostly 46.1 µM), usual class: inhibitors; 330,000 tested, 2.3% active; HEK293T ELG1-luciferase reporter, luminescence, 16 h; DNA damage induced by 5-fluorouridine; further: nearly all actives have a fitted effect of over 55% in size
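HEK293T cells expressing luciferase-tagged ELG1 (2,000/well) received 5-Fluorouridine plus compound or DMSO for 16 hr at 37 °C. Luciferase was read by ONE-Glo luminescence after 30 min at room temperature.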
TDP1 inh – qHTS Assay for Inhibitors of Tyrosyl-DNA Phosphodiesterase (TDP1). Tyrosyl-DNA phosphodiesterase 1 (Homo sapiens), Q9NUW8. recombinant TDP1, AlphaScreen DNA substrate cleavage. Potency, µM (top dose mostly 130 µM), usual class: inhibitors. 350,000 tested, 0.28% active. AID 485290, 2010; further: nearly all actives have a fitted effect of over 40% in size
Target sequence (Q9NUW8 whole entry, looked up): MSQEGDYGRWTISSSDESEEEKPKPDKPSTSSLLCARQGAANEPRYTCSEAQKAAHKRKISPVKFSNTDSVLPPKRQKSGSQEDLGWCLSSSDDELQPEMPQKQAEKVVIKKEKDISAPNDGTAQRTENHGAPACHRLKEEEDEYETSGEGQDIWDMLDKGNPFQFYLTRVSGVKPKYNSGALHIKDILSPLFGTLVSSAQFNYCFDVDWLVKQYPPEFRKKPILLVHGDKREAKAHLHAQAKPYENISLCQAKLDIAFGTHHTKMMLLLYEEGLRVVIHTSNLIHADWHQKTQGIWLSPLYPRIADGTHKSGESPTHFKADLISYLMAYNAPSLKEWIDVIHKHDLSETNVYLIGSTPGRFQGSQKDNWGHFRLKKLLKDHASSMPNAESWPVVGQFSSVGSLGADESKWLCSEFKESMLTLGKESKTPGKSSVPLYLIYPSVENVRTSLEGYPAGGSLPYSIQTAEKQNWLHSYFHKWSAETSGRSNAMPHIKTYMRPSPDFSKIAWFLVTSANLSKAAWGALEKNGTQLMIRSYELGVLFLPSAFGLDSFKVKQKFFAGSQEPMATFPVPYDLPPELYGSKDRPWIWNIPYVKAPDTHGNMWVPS
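Tdp1 1 nM final; 15 min RT w/ cpd; substrate 15 nM, 5 min; beads 10 ug/ml, 10 min; AlphaScreen read. Neg ctrl: no enzyme.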
TDP1 cell CPT – qHTS for Inhibitors of human tyrosyl-DNA phosphodiesterase 1 (TDP1): qHTS in cells in presence of CPT; AID 686979, 2013; 420,000 tested, 12% active; Potency, µM (series often up to 46.2 µM), actives largely listed as inhibitors; chicken DT40 Tdp1-/-;hTDP1 cells + 20 nM CPT, ATP luminescence, 48 h; further: nearly all actives have a fitted effect of over 55% in size
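Cell growth measured by CellTiter-Glo luminescence after a minimum 48 h, 37 C compound exposure with 20 nM CPT in Tdp1-knockout DT40 cells stably expressing hTDP1, seeded 400/well; qHTS titration format.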
Giardia kill – Small Molecules that selectively kill Giardia lamblia: qHTS; 340,000 tested, 0.15% active; AID 540267, 2011; Giardia lamblia trophozoite viability; activity change, % at 7.66 µM, hits read low; in the data active means activity change below about -80%; inconclusive means between about -30% and that limit;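 further: parasites exposed to compound for two days anaerobically before the ATP read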
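Each well holds 100 Giardia trophozoites and compound. After two days (48 hrs) at 37 deg C in anaerobic conditions, ATP is quantified by luminescence.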
DT40 TDP1 no CPT – qHTS for Inhibitors of human tyrosyl-DNA phosphodiesterase 1 (TDP1): qHTS in cells in absence of CPT; 420,000 tested, 15% active; DT40 Tdp1-/- hTDP1 cells, no CPT, ATP luminescence, 48 h; Potency, µM (top dose mostly 46.2 µM), most hits filed as inhibitors; further: nearly all actives have a fitted effect of over 55% in size
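Compound effects on proliferation are scored in DT40 Tdp1-/-;hTDP1 cells in the absence of CPT. ATP levels (CellTiter-Glo luminescence) are recorded after a ≥48 hr, 37 °C incubation.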
Large screens that a line does not name were inactive. Unless noted, the call rests on the fitted dose curve; in most records, active means well fitted curve in the direction sought with a large enough effect; inconclusive means small, poorly fitted or top-dose-only effect, or another doubt; inactive means no such curve, though single readings can be large; an effect the other way counts as inactive or inconclusive.

Cc1ccc(S(=O)(=O)N(C)C)cc1-n1c(SCC(=O)Nc2ccc(F)c(F)c2F)nc2ccccc2c1=O	ELG1 DNA repair inconclusive, TDP1 cell CPT 15µM, DT40 TDP1 no CPT 21µM
CC(=O)c1ccc(NC(=O)c2nc3ccccc3n(C)c2=O)cc1	none (no result: IL1B secr inh, ELG1 DNA repair, Giardia kill)
COc1ccc2[nH]c(C)c(C(=O)CNc3nccs3)c2c1	TDP1 cell CPT 7.9µM, DT40 TDP1 no CPT 10µM (no result: IL1B secr inh, ELG1 DNA repair, TDP1 inh, Giardia kill)
CCCC[C@@H]1C[C@H]1C(NS(=O)(=O)c1cccc2cccnc12)c1ccc(-c2ccccc2)cc1 (some centres undefined)	none (no result: IL1B secr inh, ELG1 DNA repair, TDP1 cell CPT, Giardia kill, DT40 TDP1 no CPT)
Cc1ccc(S(=O)(=O)c2nc(-c3ccccc3F)oc2NCc2ccccc2)cc1	TDP1 cell CPT inconclusive, DT40 TDP1 no CPT 21µM (no result: IL1B secr inh, ELG1 DNA repair, TDP1 inh, Giardia kill)
CCCCC(=O)NC(c1ccc([N+](=O)[O-])cc1)c1c(O)ccc2ccccc12 (centres undefined)	IL1B secr inh -59.7, ELG1 DNA repair 25.9µM, TDP1 cell CPT 16.4µM, Giardia kill inconclusive, DT40 TDP1 no CPT 20.6µM
Nc1ccc(S(=O)(=O)N2CCN(S(=O)(=O)c3c(F)cccc3F)CC2)cc1	none (no result: IL1B secr inh, ELG1 DNA repair, TDP1 cell CPT, Giardia kill, DT40 TDP1 no CPT)
CCOC(=O)C1(CCOc2ccccc2)CCN(Cc2cccc3c2OCO3)CC1	IL1B secr inh -84.3, ELG1 DNA repair inconclusive, TDP1 cell CPT 23.1µM, DT40 TDP1 no CPT 14.6µM
COc1ccc(-c2cc(C(=O)NCC3CCCO3)c3cc(C)ccc3n2)cc1 (centres undefined)	DT40 TDP1 no CPT 16µM
COc1ccc(NS(=O)(=O)c2cccc3cccnc23)cc1	none
Cc1c(Cl)cccc1-c1ccc(CNc2ccc3[nH]c(=O)[nH]c3c2)o1	TDP1 cell CPT 3.3µM, DT40 TDP1 no CPT inconclusive (no result: IL1B secr inh, ELG1 DNA repair, Giardia kill)
CCc1nc(Nc2ccc3c(c2)OCO3)c2oc3ccccc3c2n1	IL1B secr inh inconclusive, ELG1 DNA repair inconclusive, TDP1 cell CPT 21µM, DT40 TDP1 no CPT 12µM
CC1CCC(NC(=O)c2cccc(S(=O)(=O)N3CCN(c4ccc(F)cc4)CC3)c2)CC1 (centres undefined)	ELG1 DNA repair inconclusive, TDP1 cell CPT inconclusive, DT40 TDP1 no CPT 9.2µM
COc1cc(Nc2nnc(C)s2)c(Cl)cc1Cl	none
NC(=O)CSc1nnc(NC(=O)c2ccc(S(=O)(=O)N3CCCCC3)cc2)s1	DT40 TDP1 no CPT inconclusive
COc1cc(NC(=O)c2nn(-c3ccc(F)cc3)c(=O)n(C)c2=O)cc(OC)c1OC	TDP1 cell CPT 15µM, DT40 TDP1 no CPT 10µM (no result: IL1B secr inh, ELG1 DNA repair, Giardia kill)
C=CCn1c(SCC(=O)NCC)nc2sc3c(c2c1=O)CCC3	none (no result: TDP1 inh)
O=C(NCCNc1ccc([N+](=O)[O-])cc1)c1cccc(Br)c1	none
CC1C/C(=N\NC(=S)NC(C)C)CC(C)(C)C1 (centres undefined)	ELG1 DNA repair inconclusive, TDP1 cell CPT 10µM, DT40 TDP1 no CPT 18µM
CCOc1ccc2[nH]cc(S(=O)(=O)c3ccc(C)cc3)c(=O)c2c1	ELG1 DNA repair 16µM, TDP1 cell CPT inconclusive, DT40 TDP1 no CPT inconclusive
Nc1nccc(-c2nn(-c3ccc(Cl)cc3)ccc2=O)n1	none
O=C(CSc1nc(O)cc(=O)n1-c1ccccc1)NCc1ccccc1	none
CC(=O)c1cccc(NC(=O)CSc2nc(N3CCCCC3)nc(N3CCCCC3)n2)c1	ELG1 DNA repair inconclusive, DT40 TDP1 no CPT 25.9µM
O=C(NCc1ccccc1)C(C(=O)c1ccc(F)cc1)n1ccccc1=O (centres undefined)	TDP1 cell CPT inconclusive
CCCCOc1ccc(CNC(=O)c2cnc3sc(N4CCOCC4)nn3c2=O)cc1	TDP1 cell CPT inconclusive, DT40 TDP1 no CPT inconclusive (no result: IL1B secr inh, ELG1 DNA repair, Giardia kill)
COc1ccc(Cl)cc1NC(=O)c1nn(-c2ccc(C)cc2)c(=O)n(C)c1=O	TDP1 cell CPT 16µM (no result: IL1B secr inh, ELG1 DNA repair, Giardia kill)
C/C(=N\NC(=O)c1cccc(S(=O)(=O)N2CCOCC2)c1)c1ccc(O)cc1	none
CC(C)c1ccc(-c2nn(-c3ccccc3)cc2C(=O)NCC2CCCO2)cc1 (centres undefined)	IL1B secr inh -80, ELG1 DNA repair inconclusive, DT40 TDP1 no CPT inconclusive
Cc1n[nH]c(C)c1CCC(=O)N/N=C/C=C/c1ccccc1	none
COCc1ccc(C(=O)Nc2ccccc2C(=O)NCc2cccnc2)cc1	none
COc1ccccc1N1CCN(C(=O)c2cc3c(C)nc4ccccc4c3o2)CC1	ELG1 DNA repair 13µM, TDP1 cell CPT 6.5µM, DT40 TDP1 no CPT 4.1µM
COc1ccc(NC(=O)CN(c2ccc(C(C)C)cc2)S(=O)(=O)c2c(C)noc2C)cc1OC	ELG1 DNA repair inconclusive, TDP1 cell CPT inconclusive, DT40 TDP1 no CPT inconclusive
COc1ccc(NC(=O)c2cc(-c3sc(NC(=O)c4ccccc4)nc3C)n(Cc3ccccc3)n2)cc1	DT40 TDP1 no CPT inconclusive (no result: ELG1 DNA repair, TDP1 inh, Giardia kill)
c1ccc2c(c1)nc(N1CCCCCC1)c1ccccc12	TDP1 cell CPT inconclusive, DT40 TDP1 no CPT inconclusive (no result: TDP1 inh)
CC1(C)C2CCC1(C)C(NC(=O)COC(=O)c1ccc(S(C)(=O)=O)c([N+](=O)[O-])c1)C2 (centres undefined)	TDP1 cell CPT 5µM, DT40 TDP1 no CPT 5.6µM (no result: IL1B secr inh, ELG1 DNA repair)
Cc1c(C(=O)NCC2CCCN(C)C2)cnn1-c1ncc2c(n1)-c1ccccc1CCC2 (centres undefined)	none (no result: IL1B secr inh, ELG1 DNA repair, TDP1 inh, Giardia kill)
Cc1c(NC(=O)c2ccc(S(=O)(=O)Nc3ccccc3F)cc2)c(=O)n(-c2ccccc2)n1C	none

Screens from PubChem BioAssay.
